Consider seven compounds from PubChem BioAssay (Tox21).

Values without a mark were called inactive. Records with an inconclusive call do not appear. Active and inactive are the calls of the source. Unless noted, calls follow the shape of the full dose curve.

Assay [1] can be described thus: Nuclear factor erythroid 2-related factor 2/antioxidant responsive element (Nrf2/ARE) small molecule agonists: qHTS cell viability counter screen in human keratinocytes (AID 1919968; active = well fitted curve in the direction sought with a large enough effect in the repeat runs; an effect the other way counts as inactive or inconclusive; also: nearly all actives have a fitted effect of over 55% in size). The method, boiled down: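 Measured as CellTiter-Fluor fluorescence, this readout tracks cytotoxicity in the same wells as the ARE-luciferase screen. HaCaT reporter cells (1,500/well) received compounds after a 5 h pre-incubation and were exposed for 23 h.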
A general note: qHTS replaces the single test concentration by a dilution series.

Assay [2] can be described thus: Nuclear factor erythroid 2-related factor 2/antioxidant responsive element (Nrf2/ARE) small molecule agonists: luciferase reporter gene qHTS assay in human keratinocytes (AID 1919969; also: nearly all actives have a fitted effect of over 35% in size; also: potency is read from the fitted curve at half-maximal effect). (A reporter such as luciferase makes a cellular process visible.)
Assay [3] concerns the target Gonadotropin-releasing hormone receptor (Homo sapiens) (UniProt P30968). Description: Human gonadotropin-releasing hormone receptor (GnRHR) small molecule agonists, calcium flux assay in GnRHR-HEK293 cells (AID 1920063). Also: nearly all actives have a fitted effect of over 35% in size. Summed up:
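Fluorescence kinetics (480 nm excitation, 540 nm emission; 3 min, 1 s steps) report calcium mobilisation in human GnRHR-HEK293 cells in agonist mode. Dye incubation: 1 h, 37 C.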

Assay [4] deals with KiSS-1 receptor (Homo sapiens) (UniProt Q969F8). Put plainly: Human kisspeptin (KISS1R) small molecule agonists, calcium flux assay in KISS1R-HEK293 cells (AID 1920064; active = well fitted curve in the direction sought with a large enough effect in the repeat runs; an effect the other way counts as inactive or inconclusive). The method, boiled down: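 Measures KISS1R agonism through calcium-sensitive dye fluorescence in stably transfected HEK293 cells, read for 3 min after pin-tool compound delivery; 15-point titrations in triplicate.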
A general note: A change in cytosolic calcium serves as a functional read-out for many receptors and channels.

The nature of assay [5]: G protein-coupled receptor (GPCR) small molecule agonists, calcium flux assay: HEK293 wild type cell line counter screen (AID 1920065). Summed up:
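Readout: fluorescence at 480 nm excitation/540 nm emission, sampled at 1 s intervals for 3 min. Cells had been cultured 18 h, then dye-loaded 1 h at 37 C before compound or ATP addition.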

Assay [6] can be described thus: p53 small molecule agonists, cell-based qHTS assay with human liver microsomes (AID 1963577). The method, boiled down:
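p53RE-bla reporter cells were pre-incubated 5 h at 37 C, then treated with compounds plus human liver microsomes (0.5 mg/mL final) and NADPH (0.5 mg/mL final) for 16 h at 37 C. Beta-lactamase activity was read by LiveBLAzer fluorescence after 2 h at room temperature.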

Assay [7] is described as follows: p53 small molecule agonists, cell-based qHTS assay with rat liver microsomes (AID 1963578). The method, boiled down:
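p53RE-bla cells were exposed to compounds together with rat liver microsomes (0.5 mg/mL final) and NADPH (0.5 mg/mL final) for 16 h at 37 C, then read by LiveBLAzer beta-lactamase fluorescence after 2 h at room temperature.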

The nature of assay [8]: p53 small molecule agonists, cell-based qHTS assay with human liver microsomes: qHTS cell viability counter screen (AID 1963579). Also: nearly all actives have a fitted effect of over 45% in size. The method, boiled down: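 p53RE-bla cells (4,000/well) were pre-incubated 5 h at 37 C, then given compounds in DMSO plus human liver microsomes (0.5 mg/mL final) and NADPH (0.5 mg/mL final) for 16 h at 37 C. Viability was read by CellTiter-Glo luminescence.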

Assay [9] in a line: p53 small molecule agonists, cell-based qHTS assay with rat liver microsomes: qHTS cell viability counter screen (AID 1963580). Also: nearly all actives have a fitted effect of over 45% in size. Summed up: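 Viability is assessed in parallel with the p53 reporter read: HCT-116 p53RE-bla cells receive compounds plus rat microsomes and NADPH (0.5 mg/mL final apiece), incubate 16 h at 37 C, and then CellTiter-Glo luminescence is recorded.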
Assay [10] in a line: p53 small molecule agonists, cell-based qHTS assay (AID 1963582; active = well fitted activation curve with a large enough effect in the signal ratio in the repeat runs, not every such curve was filed as active; the % refers to the signal ratio). The method, boiled down: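 Compounds are pin-transferred in DMSO onto p53RE-bla cells and incubated 16 h at 37 C. The B/G FRET beta-lactamase substrate is then applied for 2 h at RT and fluorescence recorded.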
Assay [11] concerns the target 5-hydroxytryptamine receptor 2A (Homo sapiens) (UniProt P28223). Put plainly: 5-hydroxytryptamine receptor 2A (HTR2A) small molecule antagonists, cell-based qHTS assay (AID 1963586). Also: nearly all actives have a fitted effect of over 45% in size. Summed up: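 Antagonist-mode intracellular calcium assay: DOI (4 nM) added after 5 min compound pre-incubation at room temperature to dye-loaded HTR2A-CHO cells. Fluorescence followed for 3 min, sampled every second.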

Assay [12] has the same target. Description: 5-hydroxytryptamine receptor 2A (HTR2A) small molecule agonists, cell-based qHTS assay (AID 1963587). Also: nearly all actives have a fitted effect of over 30% in size. Summed up:
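CHO cells stably expressing human HTR2A, plated 18 h, loaded with calcium dye 1 h at 37 C. Agonist mode: compounds added and intracellular calcium fluorescence recorded kinetically for 2 min at 1 sec intervals.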

Assay [13] has as its target Muscarinic acetylcholine receptor M1 (Homo sapiens) (UniProt P11229). Description: Cholinergic receptor muscarinic 1 (CHRM1) small molecule antagonists, cell-based qHTS assay (AID 1963588). Also: nearly all actives have a fitted effect of over 40% in size. The method, boiled down:
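CHRM1-CHO calcium-flux assay, antagonist mode. Cells were seeded 18 h, dye-loaded 1 h at 37 C and given compound for 5 min at RT, then acetylcholine was added at 50nM. FDSS fluorescence was read 3 min; 15 concentrations, three runs.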

Assay [14] is described as follows: cAMP Responsive Elements (CRE) small molecule agonists, cell-based qHTS assay (AID 1963590). Summed up:
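Cell line: CRE-bla HEK 293T; medium DMEM/10% dialyzed FBS/0.1 mM NEAA/1 mM pyruvate/25 mM HEPES; 3 h compound exposure; beta-lactamase FRET readout after 2 h substrate loading at RT.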

Assay [15] can be described thus: cAMP Responsive Elements (CRE) small molecule antagonists, cell-based qHTS assay (AID 1963591; active = well fitted inhibition curve with a large enough effect in the signal ratio in the repeat runs, not every such curve was filed as active; the % refers to the signal ratio). Summed up:
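Inhibition of NKH477-driven (0.25 uM final) CRE-beta-lactamase signal in HEK293T cells, 3 h compound exposure at 37 °C, detected by FRET substrate fluorescence.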

Assay [16] concerns the target Beta-2 adrenergic receptor (Homo sapiens) (UniProt P07550). Put plainly: Adrenergic beta2 receptor (ADRB2) small molecule antagonists, cell-based qHTS assay (AID 1963592). Also: series mostly up to about 92 µM; nearly all actives have a fitted effect of over 50% in size. Summed up: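 Cells (CHO, stable ADRB2 overexpression) incubated 18-20hr at 37C; compounds added from DMSO; agonist mix (1nM isoproterenol, 100uM IBMX, 25uM Ro-20-1724) added; 0.5hr RT; d2-cAMP and anti-cAMP-cryptate added; 1hr RT; 665/615 nm read.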

Assay [17] shares this target. Description: Adrenergic beta2 receptor (ADRB2) small molecule agonists, cell-based qHTS assay (AID 1963593).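 Also: CHO cells stably overexpressing human ADRB2.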 Summed up: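 CHO cells stably over-expressing ADRB2 were plated overnight at 37C, then dosed with compounds plus a stimulation mix containing 100uM IBMX and 25uM Ro-20-1724 for 0.5hr at room temperature. cAMP was measured by HTRF competition, 1hr.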
Assay [18] has as its target D(2) dopamine receptor (Homo sapiens) (UniProt P14416). Put plainly: Dopamine D2 receptor (DRD2) small molecule agonists, cell-based qHTS assay (AID 1963594). Also: nearly all actives have a fitted effect of over 35% in size. Summed up:
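HEK293 cells stably expressing human DRD2, pre-treated with PDE inhibitor Ro20-1724 (0.1 mM final) and compound 10 min at room temperature, then stimulated with NKH477 (200nM […]) for 30 min. cAMP read by HTRF (665/620 nm).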

The target is the same in assay [19]. Put plainly: Dopamine D2 receptor (DRD2) small molecule antagonists, cell-based qHTS assay (AID 1963595; active = well fitted inhibition curve with a large enough effect in the signal ratio in the repeat runs, with a control signal flat; the % refers to the signal ratio). The method, boiled down: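 HEK293 cells stably expressing DRD2, preincubated with 0.1 mM Ro20-1724 and compounds 10 min, were stimulated with 200 nM NKH477 plus 12 nM quinpirole for 30 min at room temperature; cAMP measured by HTRF (665/620 nm).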
For assay [20], the target named is Muscarinic acetylcholine receptor M1 (Homo sapiens) (UniProt P11229). Put plainly: Cholinergic receptor muscarinic 1 (CHRM1) small molecule agonists, cell-based qHTS assay (AID 1963589). Also: nearly all actives have a fitted effect of over 35% in size. The method, boiled down: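 Each compound was tested at 15 concentrations across three independent runs on dye-loaded CHO cells stably expressing human CHRM1, reading intracellular calcium fluorescence kinetically at 1 sec intervals.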
% is scaled to controls: 0 for no effect and ±100 for the full control effect.

Sequence of Gonadotropin-releasing hormone receptor (Homo sapiens) (P30968 whole entry, looked up): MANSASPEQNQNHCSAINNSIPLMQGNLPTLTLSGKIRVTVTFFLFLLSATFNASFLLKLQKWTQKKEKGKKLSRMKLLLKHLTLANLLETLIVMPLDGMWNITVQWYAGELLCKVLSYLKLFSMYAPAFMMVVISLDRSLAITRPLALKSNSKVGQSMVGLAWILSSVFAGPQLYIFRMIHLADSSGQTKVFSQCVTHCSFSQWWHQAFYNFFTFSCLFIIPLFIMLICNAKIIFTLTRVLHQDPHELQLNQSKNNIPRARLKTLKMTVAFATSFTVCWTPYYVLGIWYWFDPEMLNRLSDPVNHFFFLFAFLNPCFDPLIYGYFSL
Sequence of Beta-2 adrenergic receptor (Homo sapiens) (P07550 whole entry, looked up): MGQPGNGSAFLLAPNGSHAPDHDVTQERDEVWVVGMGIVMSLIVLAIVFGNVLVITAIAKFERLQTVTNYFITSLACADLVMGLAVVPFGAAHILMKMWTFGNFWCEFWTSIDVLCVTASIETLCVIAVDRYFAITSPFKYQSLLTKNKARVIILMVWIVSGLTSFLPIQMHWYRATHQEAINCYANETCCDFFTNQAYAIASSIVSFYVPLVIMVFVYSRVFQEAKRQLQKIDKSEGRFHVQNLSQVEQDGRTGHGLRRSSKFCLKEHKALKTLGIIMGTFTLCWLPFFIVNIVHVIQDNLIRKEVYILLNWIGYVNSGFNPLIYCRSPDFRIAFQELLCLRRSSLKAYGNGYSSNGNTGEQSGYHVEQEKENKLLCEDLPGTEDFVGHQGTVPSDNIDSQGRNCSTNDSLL
Sequence of KiSS-1 receptor (Homo sapiens) (Q969F8 whole entry, looked up): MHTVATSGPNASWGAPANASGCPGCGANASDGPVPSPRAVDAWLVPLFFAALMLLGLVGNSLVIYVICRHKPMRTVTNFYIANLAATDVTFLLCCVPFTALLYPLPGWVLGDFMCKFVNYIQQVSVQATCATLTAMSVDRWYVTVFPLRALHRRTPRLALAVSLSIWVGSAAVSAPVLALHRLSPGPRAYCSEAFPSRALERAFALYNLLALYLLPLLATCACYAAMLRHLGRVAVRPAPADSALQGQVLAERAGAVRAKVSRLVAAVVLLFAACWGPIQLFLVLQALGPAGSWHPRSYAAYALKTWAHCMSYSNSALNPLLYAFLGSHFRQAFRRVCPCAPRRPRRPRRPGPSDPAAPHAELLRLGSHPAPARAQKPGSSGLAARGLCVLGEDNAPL
Sequence of D(2) dopamine receptor (Homo sapiens) (P14416 whole entry, looked up): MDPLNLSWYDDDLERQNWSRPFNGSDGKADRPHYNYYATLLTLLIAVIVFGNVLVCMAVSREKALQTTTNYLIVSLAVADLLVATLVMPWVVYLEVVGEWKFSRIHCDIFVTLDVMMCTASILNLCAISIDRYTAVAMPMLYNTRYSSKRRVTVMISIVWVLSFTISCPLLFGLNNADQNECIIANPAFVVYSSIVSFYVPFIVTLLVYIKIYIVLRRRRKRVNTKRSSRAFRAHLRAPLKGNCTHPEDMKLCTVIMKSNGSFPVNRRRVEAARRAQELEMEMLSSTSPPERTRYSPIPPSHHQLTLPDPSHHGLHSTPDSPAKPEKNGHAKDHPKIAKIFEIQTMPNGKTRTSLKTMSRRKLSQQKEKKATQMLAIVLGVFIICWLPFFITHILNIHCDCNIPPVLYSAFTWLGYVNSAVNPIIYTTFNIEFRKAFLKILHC
Sequence of Muscarinic acetylcholine receptor M1 (Homo sapiens) (P11229 whole entry, looked up): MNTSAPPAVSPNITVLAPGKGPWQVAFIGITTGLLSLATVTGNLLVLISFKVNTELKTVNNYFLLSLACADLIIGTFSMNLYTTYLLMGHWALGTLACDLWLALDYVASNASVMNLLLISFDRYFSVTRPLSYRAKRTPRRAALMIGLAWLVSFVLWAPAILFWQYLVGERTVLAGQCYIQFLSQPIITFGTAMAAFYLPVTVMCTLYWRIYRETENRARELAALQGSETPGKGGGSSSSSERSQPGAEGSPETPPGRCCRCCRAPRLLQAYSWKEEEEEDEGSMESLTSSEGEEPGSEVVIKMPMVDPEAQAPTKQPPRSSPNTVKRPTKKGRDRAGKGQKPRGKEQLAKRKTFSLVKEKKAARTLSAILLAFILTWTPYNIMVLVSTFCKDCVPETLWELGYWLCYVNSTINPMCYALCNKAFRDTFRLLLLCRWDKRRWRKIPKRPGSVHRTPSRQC
Sequence of 5-hydroxytryptamine receptor 2A (Homo sapiens) (P28223 whole entry, looked up): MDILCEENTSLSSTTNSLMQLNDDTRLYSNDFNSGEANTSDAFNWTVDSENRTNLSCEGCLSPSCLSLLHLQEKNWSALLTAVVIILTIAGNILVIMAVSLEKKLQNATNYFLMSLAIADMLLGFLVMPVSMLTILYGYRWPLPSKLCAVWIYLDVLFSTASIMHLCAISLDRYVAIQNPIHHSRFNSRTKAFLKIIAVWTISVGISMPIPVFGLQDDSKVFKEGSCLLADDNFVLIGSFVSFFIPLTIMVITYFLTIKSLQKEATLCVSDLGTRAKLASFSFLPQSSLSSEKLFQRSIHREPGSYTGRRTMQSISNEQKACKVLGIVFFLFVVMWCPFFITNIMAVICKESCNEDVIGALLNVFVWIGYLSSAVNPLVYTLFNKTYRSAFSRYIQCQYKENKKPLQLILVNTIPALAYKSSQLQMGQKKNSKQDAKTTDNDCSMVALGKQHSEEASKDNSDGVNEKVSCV

As to `CN(C)Cc1ccccc1`, the Potency entry in [1], in [2], in assay [3], in assay [6], in [7] and in assay [8] was “inactive” in each case. The Potency entry in assay [9], in assay [10], in [11], in [12], in [13] and in assay [14] was “inactive” throughout. Moreover, the Potency entry in assay [15], in assay [16], in assay [17], in assay [18] and in [19] was “inactive” in each case. Besides, the outcome in assay [4] and in assay [5] was inactive.

For the compound `c1ccc(CCNc2nc(-c3ccccc3)cs2)cc1`, the Potency entry in [1], in assay [3], in [6], in assay [7], in assay [8] and in [9] was “inactive” in each case. In addition, the Potency entry in assay [10], in assay [11], in assay [12], in assay [13], in [20] and in assay [15] was “inactive” throughout. The Potency result in assay [18] was “inactive”. In addition, in assay [2], the Potency is 0.596 µM (active). In addition, the outcome in assay [4] and in assay [5] was inactive.

`O=C1CCCC(=O)C1`: the Potency result in assay [1], in [2], in assay [3], in assay [6], in assay [7] and in assay [8] was “inactive” each time. Also, the Potency entry in assay [9], in assay [10], in [11], in [12], in assay [13] and in assay [15] was “inactive” throughout. The Potency entry in assay [16], in assay [18] and in [19] was “inactive” in each case. The result in assay [4] and in [5] was inactive.

Consider `CCCCCc1ccco1`, for which the Potency entry in [1], in assay [3], in [6], in [7], in [8] and in assay [9] was “inactive” each time. Moreover, the Potency entry in [10], in assay [12], in [20], in assay [14], in [15] and in [16] was “inactive” throughout. Further, the Potency entry in assay [17], in assay [18] and in assay [19] was “inactive” in each case. In addition, in assay [2], the Potency is 44.7 µM (active). Also, the result in assay [4] and in [5] was inactive.

Regarding `Nc1c2c(nc3ccccc13)CCCC2O` (centres undefined), the Potency result in assay [1], in assay [2], in [3], in [6], in assay [7] and in assay [8] was “inactive” each time. Besides, the Potency result in assay [9], in assay [10], in assay [11], in assay [12], in assay [13] and in assay [14] was “inactive” in each case. For the same compound, the Potency result in assay [15], in [16], in [18] and in assay [19] was “inactive” throughout. The outcome in assay [4] and in [5] was inactive.

Turning to `CCOC(=O)[C@H](C)O`, the Potency result in assay [1], in assay [2], in assay [3], in [6], in assay [7] and in assay [8] was “inactive” in each case. For the same compound, the Potency result in assay [9], in [10], in assay [11], in assay [12], in [13] and in [14] was “inactive” in each case. Further, the Potency entry in assay [15], in assay [16] and in assay [19] was “inactive” each time. Further, the result in assay [4] and in assay [5] was inactive.

As for `O=c1[nH]c(=O)c2[nH]c(=O)[nH]c2[nH]1`, the activity change, negative = cytotoxicity in assay [1] is 13.3% [at 8.39 µM]; in assay [8] it was -5.03% [at 5.99 µM]; in assay [9], -22.6% [at 5.99 µM]. Besides, the activity, positive = activation in assay [2] is 2.42% [at 8.39 µM]. Also, the activity change in [3] is -0.425% [at 5.22 µM, hits give high values]. Further, the activation is -0.365% [at 6.97 µM] in assay [4]; 1.57% [at 5.23 µM] in assay [5]; -6.75% [at 5.99 µM] in [6]; 1.18% [at 5.99 µM] in [7]; 1.49% [at 5.99 µM] in assay [10]; -9.75% [at 7.02 µM] in [12]. Moreover, the activation in assay [20] is -0.246% [at 6.97 µM]; in assay [14] it was 1.51% [at 8.39 µM]; in assay [17], 11.5% [at 8.39 µM]; in [18], 0.309% [at 8.39 µM]. In assay [13], the activity, negative = inhibition was 3.65% [at 5.58 µM]. Also, the values for the activity change, negative = inhibition in [15], in assay [16] and in assay [19] were -5.1% [at 8.39 µM], -4.56% [at 8.39 µM] and -2.53% [at 8.38 µM], respectively.
